Assay results taken from PubChem BioAssay (EPA / NIEHS).
Inconclusive results are not listed. Activity calls are given as the source filed them. The calls were made as follows: active = hit-call score of the fitted dose curve at least 0.9, where 1 is the maximum; inconclusive = response in the unintended direction; inactive = score below 0.9.

The compounds below were run against rat Monoamine Oxidase, MAO-B, Central (MAOBC), Maob (gene 25750) (UniProt P19643) (assay: NVS_ENZ_rMAOBC: NovaScreen (NVS) Enzymatic Assay for rat Monoamine Oxidase, MAO-B, Central (MAOBC) (AID 2283238)).
Chain of rat Monoamine Oxidase, MAO-B, Central (MAOBC), Maob (gene 25750) (P19643 whole entry, looked up): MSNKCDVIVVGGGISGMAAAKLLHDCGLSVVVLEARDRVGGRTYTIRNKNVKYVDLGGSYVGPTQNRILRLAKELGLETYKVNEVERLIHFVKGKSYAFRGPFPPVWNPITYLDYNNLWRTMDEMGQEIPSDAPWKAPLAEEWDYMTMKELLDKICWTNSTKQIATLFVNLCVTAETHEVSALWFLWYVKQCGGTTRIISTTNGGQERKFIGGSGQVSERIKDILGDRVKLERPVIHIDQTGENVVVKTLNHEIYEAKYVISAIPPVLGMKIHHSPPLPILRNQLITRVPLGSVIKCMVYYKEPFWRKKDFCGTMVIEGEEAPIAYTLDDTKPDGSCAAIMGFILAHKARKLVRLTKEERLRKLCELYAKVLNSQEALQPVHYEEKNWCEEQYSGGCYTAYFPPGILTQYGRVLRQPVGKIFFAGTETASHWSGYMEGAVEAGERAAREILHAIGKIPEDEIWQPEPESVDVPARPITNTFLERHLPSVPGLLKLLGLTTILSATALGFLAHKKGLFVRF
Method in brief: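 Cell-free radiometric assay, rat brain lysate. Read-out: scintillation counts, 1.17 h post-dosing. Screen 25 uM in duplicate; actives (e.g. ≥30% inhibition) then singleton concentration-response, max 50 uM. Activity loss fitted relative to DMSO.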

Row | SMILES | AC50 | outcome
1 | CC(=O)[O][Hg][c]1ccccc1 | 25 µM (active) | –
2 | CCN1CCC2(CC1)COc1cc3c(cc12)N(C(=O)c1ccc(-c2ccc(-c4nnc(C)o4)cc2C)cc1)CC3 | – | inactive
3 | Oc1cccc2cccnc12 | – | inactive
4 | CCC(=O)C(CC(C)N(C)C)(c1ccccc1)c1ccccc1 (configuration not stated) | 2.99 µM (active) | –

These compounds were tested on bovine Angiotensin II Receptor Type 2 (AT2), gene 407157 (assay: NVS_GPCR_bAT2: NovaScreen (NVS) G Protein-Coupled Receptor Assay for bovine Angiotensin II Receptor Type 2 (AT2) (AID 2283240)).
Method in brief: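 Radioligand displacement on bovine cerebellar membranes, 1 hour incubation, filter-based scintillation counting; loss of signal vs DMSO. Duplicate single-point screen at 25 uM, then concentration-response to 50 uM maximum.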

Row | SMILES | AC50 | outcome
5 | CC(=O)[O][Hg][c]1ccccc1 | 37.4 µM (active) | –
6 | O=C(Nc1ccc2[nH]ccc2c1)c1cc2cc(F)ccc2n1Cc1cccc(F)c1 | – | inactive
7 | C=C(C)C(=O)[O][Sn]([CH2]CCC)([CH2]CCC)[CH2]CCC | 25 µM (active) | –

These compounds were tested against bovine Dopamine Receptor (DR), Non-selective Binding, DRD1 (gene 281125) (UniProt Q95136) (assay: NVS_GPCR_bDR_NonSelective: NovaScreen (NVS) G Protein-Coupled Receptor Assay for bovine Dopamine Receptor (DR), Non-selective Binding (AID 2283241)).
Chain of bovine Dopamine Receptor (DR), Non-selective Binding, DRD1 (gene 281125) (Q95136 whole entry, looked up): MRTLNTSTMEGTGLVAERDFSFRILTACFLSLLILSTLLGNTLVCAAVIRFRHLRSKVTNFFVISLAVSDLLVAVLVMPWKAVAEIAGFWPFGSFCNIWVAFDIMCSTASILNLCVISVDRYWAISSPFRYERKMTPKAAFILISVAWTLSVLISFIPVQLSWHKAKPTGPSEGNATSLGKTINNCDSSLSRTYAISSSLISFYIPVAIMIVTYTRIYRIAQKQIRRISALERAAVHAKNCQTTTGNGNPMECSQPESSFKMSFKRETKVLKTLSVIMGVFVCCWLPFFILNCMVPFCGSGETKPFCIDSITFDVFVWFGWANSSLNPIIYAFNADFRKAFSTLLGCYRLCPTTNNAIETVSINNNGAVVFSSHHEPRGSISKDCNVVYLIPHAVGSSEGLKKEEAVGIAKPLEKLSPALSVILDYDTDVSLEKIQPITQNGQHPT
Description: NVS_GPCR_bDR_NonSelective is a biochemical, single-readout assay that uses extracted gene-proteins from Bovine striatal membranes in a tissue-based cell-free assay. Measurements were taken 1 hour after chemical dosing in a 48-well plate.NVS_GPCR_bDR_NonSelective is one of one assay component(s) measured or calculated from the NVS_GPCR_bDR_NonSelective assay. It is designed to make measurements of radioligand binding, a form of binding reporter, as detected with scintillation counting signals by Filter-based radiodetection technology.Data from the assay component NVS_GPCR_bDR_NonSelective was analyzed into 1 assay endpoint. This assay endpoint, NVS_GPCR_bDR_NonSelective, was analyzed in the positive analysis fitting direction relative to DMSO as the negative control and baseline of activity. Using a type of binding reporter, loss-of-signal activity can be used to understand changes in the binding as they relate to the gene DRD1. Furthermore, this assay endpoint can be referred to as a primary readout, because the performed assay has only produced 1 assay endpoint. To generalize the intended target to other relatable targets, this assay endpoint is annotated to the gpcr intended target family, where the subfamily is rhodopsin-like receptor.
Binding assays used specific radioligands (tritiated, iodinated) with non-radioactive competitive displacement ligands in agonist or antagonist protocols (as indicated) and various reference compounds and inhibitors to titrate specific binding to receptors and transporters. Most enzyme assays (CYPs, kinases, phosphatases, proteases, HDACs) used recombinant protein and specific substrates (fluorescence mostly, some colorimetric and radioactive) and inhibitors, followed by a biochemical separation of substrate and product. All assays for the biochemical HTS were initially run in duplicate at a single concentration (10 uM for CYP450 assays and 25 uM for all others). […] Each assay was run with positive and negative controls, and concurrent controls on every plate. […]

Row | SMILES | AC50
8 | CCN1CCC2(CC1)COc1cc3c(cc12)N(C(=O)c1ccc(-c2ccc(-c4nnc(C)o4)cc2C)cc1)CC3 | 9.79 µM (active)
9 | C=C(C)C(=O)[O][Sn]([CH2]CCC)([CH2]CCC)[CH2]CCC | 10.6 µM (active)
10 | CCC(=O)C(CC(C)N(C)C)(c1ccccc1)c1ccccc1 (configuration not stated) | 6.89 µM (active)

These compounds were tested against rat Monoamine Oxidase, MAO-B, Peripheral (MAOBP), Maob (gene 25750) (UniProt P19643) (assay: NVS_ENZ_rMAOBP: NovaScreen (NVS) Enzymatic Assay for rat Monoamine Oxidase, MAO-B, Peripheral (MAOBP) (AID 2283242)).
Chain of rat Monoamine Oxidase, MAO-B, Peripheral (MAOBP), Maob (gene 25750) (P19643 whole entry, looked up): as the sequence (P19643 whole entry, looked up) above

Row | SMILES | outcome | AC50
11 | C[C@]12CCC(=O)C[C@@H]1CC[C@@H]1[C@@H]2CC[C@]2(C)[C@@H](O)CC[C@@H]12 | inactive | –
12 | CCN1CCC2(CC1)COc1cc3c(cc12)N(C(=O)c1ccc(-c2ccc(-c4nnc(C)o4)cc2C)cc1)CC3 | – | 19.5 µM (active)
13 | CCC(=O)C(CC(C)N(C)C)(c1ccccc1)c1ccccc1 (configuration not stated) | – | 4.1 µM (active)
14 | CC12CC1(C)C(=O)N(c1cc(Cl)cc(Cl)c1)C2=O (configuration not stated) | inactive | –

Each compound was assayed on rat Monoamine Oxidase, MAO-A, Central (MAOAC), gene 29253 (assay: NVS_ENZ_rMAOAC: NovaScreen (NVS) Enzymatic Assay for rat Monoamine Oxidase, MAO-A, Central (MAOAC) (AID 2283243);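 also: potency refers to inhibition seen as signal drop below DMSO baseline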).
Description: NVS_ENZ_rMAOAC is a biochemical, single-readout assay that uses extracted gene-proteins from Rat brain in a tissue-based cell-free assay. Measurements were taken 1.5 hours after chemical dosing in a 96-well plate.NVS_ENZ_rMAOAC is one of one assay component(s) measured or calculated from the NVS_ENZ_rMAOAC assay. It is designed to make measurements of enzyme activity, a form of enzyme reporter, as detected with scintillation counting signals by Lysate-based radiodetection technology.Data from the assay component NVS_ENZ_rMAOAC was analyzed into 1 assay endpoint. This assay endpoint, NVS_ENZ_rMAOAC, was analyzed in the positive analysis fitting direction relative to DMSO as the negative control and baseline of activity. Using a type of enzyme reporter, loss-of-signal activity can be used to understand changes in the enzymatic activity as they relate to the gene Maoa. Furthermore, this assay endpoint can be referred to as a primary readout, because this assay has produced multiple assay endpoints where this one serves a enzymatic activity function. To generalize the intended target to other relatable targets, this assay endpoint is annotated to the oxidoreductase intended target family, where the subfamily is monoamine oxidase.
Binding assays used specific radioligands (tritiated, iodinated) with non-radioactive competitive displacement ligands in agonist or antagonist protocols (as indicated) and various reference compounds and inhibitors to titrate specific binding to receptors and transporters. Most enzyme assays (CYPs, kinases, phosphatases, proteases, HDACs) used recombinant protein and specific substrates (fluorescence mostly, some colorimetric and radioactive) and inhibitors, followed by a biochemical separation of substrate and product. All assays for the biochemical HTS were initially run in duplicate at a single concentration (10 uM for CYP450 assays and 25 uM for all others). […] Each assay was run with positive and negative controls, and concurrent controls on every plate. The follow-up (secondary) screen tested active chemical-pairs in concentration series, as well as a few additional assays not tested in the primary screen, some selected negative inactives, and several cases re-run in the concentration series for confirmatory purposes.

Row | SMILES | AC50 | outcome
15 | Nc1cccc2ccccc12 | 25 µM (active) | –
16 | O=S(=O)(c1ccc(Cl)cc1)c1ccc(Cl)cc1 | – | inactive
17 | CCOC(=O)Nc1cccc(OC(=O)Nc2ccccc2)c1 | 5.76 µM (active) | –
18 | Oc1ccc(-c2ccccc2)cc1 | 13.8 µM (active) | –
19 | CCN1CCC2(CC1)COc1cc3c(cc12)N(C(=O)c1ccc(-c2ccc(-c4nnc(C)o4)cc2C)cc1)CC3 | 23.4 µM (active) | –
20 | COc1ccc(OC)c(C=O)c1 | 17.3 µM (active) | –
21 | O=[N+]([O-])c1ccc2c3c(cccc13)CC2 | 6.28 µM (active) | –
22 | N#CCc1ccc(Cl)cc1 | 25 µM (active) | –
